Assay: enhancers of NK cell killing of ovarian tumor cells, primary screen, imaging, OVCAR3, primary NK cells, calcein-AM imaging (AID 1508625);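 also: compound given to NK cells 16 h before adding targets at 1.5 to 1 ratio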
Conditions: OVCAR3 lysis by primary NK cells, at 5 µM; z-score: measured here: robust Z-score, single-point normalisation

Compound	corrected activity, negative = more killing	z-score
COc1ccc(C=c2sc3nc4cc(C)c(C)cc4n3c2=O)cc1Br	-0.475%	-0.246
COc1cc2c(cc1NCc1ccccn1)oc1ccccc12	-2.51%	-1.12
Cc1cc(C)c(C=Nc2ccc(-c3ccccc3[N+](=O)[O-])cc2)c(C)c1	-4.49%	-1.91
COc1ccccc1CNCc1ccccn1	-2.41%	-0.766
COC(=O)c1conc1-c1ccccc1OC	-3.1%	-1.35
O=c1c2cn[nH]c2nc(SCc2ccccc2F)n1-c1ccc(Oc2ccccc2)cc1	-0.689%	-0.251
Cc1ccc(N2CC(C(=O)Nc3cccc(C)n3)CC2=O)cc1 (stereo not drawn)	-3%	-1.13
O=C(CCCN1C(=O)c2cccc3cccc(c23)C1=O)NCCO	-1.75%	-0.651
COc1ccc(CN2C(=O)c3ccccc3C2C(=O)NCCCN2CC(C)CC(C)C2)cc1 (stereo not drawn)	-3.06%	-0.869
O=C1C(=O)N(CCCN2CCOCC2)C(c2ccco2)C1=C(O)c1ccc(F)cc1 (stereo not drawn)	-4.3%	-1.86
CC1CCC(NC2CCCc3c2[nH]c2ccc([N+](=O)[O-])cc32)CC1 (stereo not drawn)	3.89%	1.7
COc1ccc(C(=O)NC23CC4CC(CC(C4)C2)C3)c(OC)c1	-4.55%	-1.79
Cc1ccc(OCCNC(=O)C2CCCCC2)cc1	-4.66%	-2.59
Cc1cc(=O)n2[nH]c(C)cc2n1	-3.27%	-0.975
CCN1CCN(C(=O)C2c3ccccc3C(=O)N(C)C2c2cccs2)CC1 (stereo not drawn)	-7.01%	-1.74
c1ccc(CN2CCN(Cc3ccc4ccccc4c3)CC2)nc1	-2.43%	-1.08
CCOc1ccc2nc(SCCC(=O)Nc3ccc(OC)cc3)sc2c1	-5.58%	-2.99
O=C1CC(c2ccc(Cl)cc2)CC2=C1C(c1cccc(F)c1)Nc1ccccc1N2 (stereo not drawn)	-9.53%	-2.95
CCCCNCC(=O)Nc1ccc(Br)cc1	-5.05%	-1.88
COCCNCC(O)Cn1c2ccccc2c2ccccc21 (stereo not drawn)	2.4%	0.916
O=C(c1oc(=O)c2ccccc2c1-c1ccccc1)N(CCc1ccccc1)Cc1ccccc1	-5.06%	-1.24
CCOC(=O)c1ccc2c(c1)[C@@H]1C=CC[C@@H]1[C@H](c1ccccc1C(F)(F)F)N2	-3.03%	-0.905

Compound	corrected activity, negative = more killing	z-score
O=C(Nc1ccc2oc(-c3cccc4c(Br)cccc34)nc2c1)c1ccccc1[N+](=O)[O-]	-6.04%	-2.14
COc1ccc(C(=O)N2CCN(CC=Cc3ccccc3)CC2)cc1	-1.03%	-0.422
CCOc1ccc(NC(=O)C2c3ccccc3Oc3ccccc32)c([N+](=O)[O-])c1	-0.899%	-0.37
Cc1occc1C(=O)N1N=C(C2CC2)CC1(O)C(F)(F)F (stereo not drawn)	-2.75%	-1.13
CN(C(=O)c1cnc2n(c1=O)CCS2)c1ccccc1	-7.51%	-2.39
O=[N+]([O-])c1ccc(OCc2ccc(Br)cc2)cc1	-1.79%	-0.994
COCCNCCCOc1cccc(Br)c1	-1.7%	-0.634
Cc1cccc(OCC(=O)N2CCN(S(C)(=O)=O)CC2)c1	-2.23%	-0.994
COc1ccc2nc3oc(C(=O)NCCc4ccc(Cl)cc4)cc3cc2c1	-5.81%	-1.43
COC(=O)c1cc(Cl)c(NC(=O)c2cc3ccccc3oc2=O)cc1OC	-1.77%	-0.79
Clc1ccc(CSc2ncnc3c2oc2ccccc23)cc1	-4.09%	-1.16
CCOc1ccc(-n2c(SCC(=O)Nc3ccc(C)cc3)nc3c([nH]c4ccccc43)c2=O)cc1	-5.11%	-1.27
COc1ccc(C=Nc2ccc(C(N)=O)cc2)cc1	-2.24%	-0.885
COc1ccc(Cl)cc1NC(=O)CSc1nc2c([nH]c3ccccc32)c(=O)n1C	-2.37%	-0.59
CC1CCCN(c2ncnc3scc(-c4ccccc4)c23)C1 (stereo not drawn)	-2.34%	-0.85
CCSc1nnc(NC(=O)CSc2nc3c(c(=O)n2-c2ccccc2OC)SCC3)s1	-4.89%	-1.22
Cc1c(Cl)cccc1NC(=O)c1sc2ncn(CC(=O)N3CCOCC3)c(=O)c2c1C	0.676%	0.246
Cc1ccc(-n2cnc3cc(C(=O)NCC4CCCO4)ccc32)cc1Cl (stereo not drawn)	-0.997%	-0.269
O=C1C2C(c3ccc([N+](=O)[O-])cc3)OC3(C(=O)c4ccccc4C3=O)C2C(=O)N1c1ccc(Cl)cc1 (stereo not drawn)	-3.68%	-1.14
COc1ccc(-c2csc(Nc3ncccn3)n2)cc1OC	-2.57%	-1.15
CCOC(=O)c1ccc(NC(=O)c2cnc3n(c2=O)CCS3)cc1	-6.64%	-2.11
N#Cc1c(SCC(=O)c2ccccc2)nsc1SCC(=O)c1ccccc1	-5.48%	-2.94

From PubChem BioAssay AID1508625 (Wald Lab, School of Medicine, Case Western Reserve …, 2021)
